# Experimental data from PubChem BioAssay (EPA / NIEHS).
# Activity calls are given as the source filed them. How the source made its calls, unless noted: active means hit-call score of the fitted dose curve at least 0.9, where 1 is the maximum; inactive means score below 0.9.
# Tests used:
# [1] = read-out: Protein phosphatase 2A (PPP2R4), PTPA (gene 5524); test: LTEA_HepaRG_PPP2R4: Life Technologies and Expression Analysis (LTEA) Assay for Protein phosphatase 2A (PPP2R4) using HepaRG (AID 2283522); settings: mRNA level, 48 h; actives raise or lower the signal
# Outline: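 Gene-expression endpoint in HepaRG hepatic cells: 48 h treatment across eight half-log concentrations up to 100 uM in 0.5% DMSO. PPP2R4 mRNA by qRT-PCR, normalized to three endogenous control genes.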
# [2] = read-out: Phosphatase and tensin (PTEN), PTEN (gene 5728); test: LTEA_HepaRG_PTEN: Life Technologies and Expression Analysis (LTEA) Assay for Phosphatase and tensin (PTEN) using HepaRG (AID 2283523); settings: mRNA level, 48 h; actives raise or lower the signal
# Outline: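 Differentiated human HepaRG cells, plated 48 h then switched to serum-free induction medium, were exposed in duplicate for 48 h to eight half-log concentrations up to 100 uM in 0.5% DMSO. PTEN mRNA measured by TaqMan qRT-PCR, normalized to ACTB/GAPDH/POLR2A, bidirectional fit versus DMSO.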
# [3] = read-out: solute carrier (SLC22A1), SLC22A1 (gene 6580); test: LTEA_HepaRG_SLC22A1: Life Technologies and Expression Analysis (LTEA) Assay for solute carrier (SLC22A1) using HepaRG (AID 2283524); settings: mRNA level, 48 h; actives raise or lower the signal
# Outline: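 Human HepaRG cells were plated 48 h, switched to serum-free induction medium, then exposed in duplicate for 48 h to 8-point half-log series from 100 uM in 0.5% DMSO. SLC22A1 mRNA measured by qRT-PCR, normalized to ACTB/GAPDH/POLR2A, fitted bidirectionally versus DMSO.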
# [4] = read-out: Pyruvate Dehydrogenase Kinase 4 (PDK4), PDK4 (gene 5166); test: LTEA_HepaRG_PDK4: Life Technologies and Expression Analysis (LTEA) Assay for Pyruvate Dehydrogenase Kinase 4 (PDK4) using HepaRG (AID 2283525); settings: mRNA level, 48 h; actives raise or lower the signal
# Outline: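 Differentiated human HepaRG cells, pre-cultured 48 h, were exposed in duplicate for 48 h in serum-free induction medium to eight half-log concentrations up to 100 uM in 0.5% DMSO. PDK4 mRNA was quantified by qRT-PCR, normalized to ACTB, GAPDH and POLR2A, bidirectional fitting versus DMSO.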
# [5] = read-out: NAD(P)H dehydrogenase [quinone] 1 (NQO1), NQO1 (gene 1728); test: LTEA_HepaRG_NQO1: Life Technologies and Expression Analysis (LTEA) Assay for NAD(P)H dehydrogenase [quinone] 1 (NQO1) using HepaRG (AID 2283526); settings: mRNA level, 48 h; actives raise or lower the signal
# Outline: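 Human HepaRG hepatic cells received chemicals for 48 h in serum-free induction medium with 0.5% DMSO, up to 100 uM. Expression was assessed by TaqMan qRT-PCR against housekeeping controls and fitted bidirectionally against DMSO.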
# [6] = read-out: Nuclear factor erythroid 2-related factor 2 (Homo sapiens) (UniProt Q16236); test: LTEA_HepaRG_NFE2L2: Life Technologies and Expression Analysis (LTEA) Assay for Nuclear factor erythroid 2-related factor 2 (NFE2L2) Transcription Factor using HepaRG (AID 2283527); settings: mRNA level, 48 h; actives raise or lower the signal;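 on outcome: TaqMan qRT-PCR transcript level normalised to ACTB GAPDH and POLR2A housekeeping genes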
# Outline: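 Differentiated human HepaRG cells in serum-free induction medium were exposed for 48 h to eight concentrations (top 100 uM, half-log dilutions, 0.5% DMSO), in duplicate. NFE2L2 mRNA was quantified by TaqMan qRT-PCR, normalized to ACTB, GAPDH and POLR2A, with bidirectional fitting versus DMSO.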
# [7] = read-out: succinate dehydrogenase complex iron sulfur subunit B (SDHB), SDHB (gene 6390); test: LTEA_HepaRG_SDHB: Life Technologies and Expression Analysis (LTEA) Assay for succinate dehydrogenase complex iron sulfur subunit B (SDHB) using HepaRG (AID 2283528); settings: mRNA level, 48 h; actives raise or lower the signal
# Outline: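 HepaRG cells (~100,000/well, plated 48 h) exposed in duplicate for 48 h in serum-free induction medium to 8-point half-log series from 100 uM in 0.5% DMSO; mRNA by qRT-PCR normalised to ACTB, GAPDH, POLR2A; bidirectional fit versus DMSO.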
# [8] = read-out: Signal transducer and activator of transcription 3 (Homo sapiens) (UniProt P40763); test: LTEA_HepaRG_STAT3: Life Technologies and Expression Analysis (LTEA) Assay for Signal transducer and activator of transcription (STAT3) using HepaRG (AID 2283529); settings: mRNA level, 48 h; actives raise or lower the signal
# Outline: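 Differentiated human HepaRG cells in serum-free induction medium were exposed in duplicate for 48 h to eight half-log concentrations up to 100 uM in 0.5% DMSO. STAT3 mRNA was quantified by TaqMan qRT-PCR, normalized to ACTB, GAPDH and POLR2A, and fitted bidirectionally against DMSO.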
# [9] = read-out: solute carrier (SLCO1B1), SLCO1B1 (gene 10599); test: LTEA_HepaRG_SLCO1B1: Life Technologies and Expression Analysis (LTEA) Assay for solute carrier (SLCO1B1) using HepaRG (AID 2283530); settings: mRNA level, 48 h; actives raise or lower the signal
# Outline: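 Human HepaRG cultures treated for 48 h with an eight-concentration half-log series topping at 100 uM; SLCO1B1 measured by qRT-PCR and fitted bidirectionally relative to DMSO.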
# [10] = read-out: sulfotransferase 2A1 (SULT2A1), SULT2A1 (gene 6822); test: LTEA_HepaRG_SULT2A1: Life Technologies and Expression Analysis (LTEA) Assay for sulfotransferase 2A1 (SULT2A1) using HepaRG (AID 2283531); settings: mRNA level, 48 h; actives raise or lower the signal
# Outline: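 Gene-expression endpoint in a human liver cell line: SULT2A1 mRNA change after 48 h chemical treatment, curves fitted in both directions relative to 0.5% DMSO vehicle. Concentrations spanned eight half-log steps from 100 uM.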
# [11] = read-out: Transforming Growth Factor (TGFA), TGFA (gene 7039); test: LTEA_HepaRG_TGFA: Life Technologies and Expression Analysis (LTEA) Assay for Transforming Growth Factor (TGFA) using HepaRG (AID 2283532); settings: mRNA level, 48 h; actives raise or lower the signal
# Outline: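 Differentiated human HepaRG cells, plated 48 h then switched to serum-free induction medium, were exposed in duplicate for 48 h to 8-point half-log series from 100 uM in 0.5% DMSO. TGFA mRNA measured by qRT-PCR, normalized to ACTB/GAPDH/POLR2A, bidirectional fit versus DMSO.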
# [12] = read-out: Transforming Growth Factor (TGFB1), TGFB1 (gene 7040); test: LTEA_HepaRG_TGFB1: Life Technologies and Expression Analysis (LTEA) Assay for Transforming Growth Factor (TGFB1) Transporter using HepaRG (AID 2283533); settings: mRNA level, 48 h; actives raise or lower the signal
# Outline: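 Eight-point concentration-response (max 100 uM, half-log) in HepaRG under serum-free induction conditions, 48 h. TGFB1 mRNA by qRT-PCR, housekeeping-normalized.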
# [13] = read-out: TIMP1, TIMP1 (gene 7076); test: LTEA_HepaRG_TIMP1: Life Technologies and Expression Analysis (LTEA) Assay for TIMP1 using HepaRG (AID 2283534); settings: mRNA level, 48 h; actives raise or lower the signal;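 further: TaqMan qRT-PCR signal normalized to ACTB GAPDH and POLR2A housekeeping genes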
# Outline: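 TIMP1 induction or repression in HepaRG cells after 48 h chemical exposure (eight concentrations, highest 100 uM), assessed by normalized qRT-PCR with bidirectional fitting to DMSO controls.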
# [14] = read-out: Tumor necrosis factor receptor 1 (TNFRSF1A), TNFRSF1A (gene 7132); test: LTEA_HepaRG_TNFRSF1A: Life Technologies and Expression Analysis (LTEA) Assay for Tumor necrosis factor receptor 1 (TNFRSF1A) using HepaRG (AID 2283535); settings: mRNA level, 48 h; actives raise or lower the signal
# Outline: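 Assay uses 48 h chemical treatment of differentiated HepaRG monolayers, tested in duplicate at eight concentrations from 100 uM downward in 0.5% DMSO. mRNA is normalized to ACTB, GAPDH and POLR2A, with induction or suppression fitted relative to vehicle.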
# [15] = read-out: Thyroid Hormone Responsive (THRSP), THRSP (gene 7069); test: LTEA_HepaRG_THRSP: Life Technologies and Expression Analysis (LTEA) Assay for Thyroid Hormone Responsive (THRSP) using HepaRG (AID 2283536); settings: mRNA level, 48 h; actives raise or lower the signal
# Outline: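 Differentiated human HepaRG cells were exposed in duplicate for 48 h in serum-free induction medium to eight concentrations (top 100 uM, half-log steps, 0.5% DMSO). Expression was quantified by TaqMan qRT-PCR, normalized to ACTB, GAPDH and POLR2A, with bidirectional fitting against DMSO.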
# [16] = read-out: UDP glucuronosyltransferase (UGT1A1), UGT1A1 (gene 54658); test: LTEA_HepaRG_UGT1A1: Life Technologies and Expression Analysis (LTEA) Assay for UDP glucuronosyltransferase (UGT1A1) using HepaRG (AID 2283538); settings: mRNA level, 48 h; actives raise or lower the signal
# Outline: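 Human liver HepaRG cultures receive test chemical for 48 h, up to 100 uM in 0.5% DMSO, with phenobarbital induction controls. UGT1A1 mRNA is measured by qRT-PCR and normalized to ACTB, GAPDH and POLR2A.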
# [17] = read-out: UDP glucuronosyltransferase (UGT1A6), UGT1A6 (gene 54578); test: LTEA_HepaRG_UGT1A6: Life Technologies and Expression Analysis (LTEA) Assay for UDP glucuronosyltransferase (UGT1A6) using HepaRG (AID 2283539); settings: mRNA level, 48 h; actives raise or lower the signal
# Outline: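 Measures mRNA change in HepaRG hepatic cells exposed 48 h to chemicals (eight-point, maximum 100 uM, 0.5% DMSO vehicle) in serum-free induction medium. Expression normalized to endogenous controls; DMSO served as negative control and baseline.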
# [18] = read-out: X-box binding protein 1 (XBP1), XBP1 (gene 7494); test: LTEA_HepaRG_XBP1: Life Technologies and Expression Analysis (LTEA) Assay for X-box binding protein 1 (XBP1) using HepaRG (AID 2283540); settings: mRNA level, 48 h; actives raise or lower the signal
# Outline: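 Eight concentrations (half-log, highest 100 uM, 0.5% DMSO) tested in duplicate on HepaRG cells over 48 h in serum-free induction medium; qRT-PCR of XBP1 normalised to ACTB, GAPDH, POLR2A.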
# [19] = LTEA_HepaRG_LDH_cytotoxicity: Cytotoxicity Assessment in the Life Technologies and Expression Analysis (LTEA) Assay (AID 2283563; active means hit-call score of the fitted dose curve at least 0.9, where 1 is the maximum)
# Outline: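 Spent-medium LDH after 48 h chemical exposure of HepaRG cells in serum-free induction medium; eight concentrations, half-log dilutions from 100 uM, duplicate wells, fitted upward relative to 0.5% DMSO.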
# Chain of Signal transducer and activator of transcription 3 (Homo sapiens) (P40763 whole entry, looked up): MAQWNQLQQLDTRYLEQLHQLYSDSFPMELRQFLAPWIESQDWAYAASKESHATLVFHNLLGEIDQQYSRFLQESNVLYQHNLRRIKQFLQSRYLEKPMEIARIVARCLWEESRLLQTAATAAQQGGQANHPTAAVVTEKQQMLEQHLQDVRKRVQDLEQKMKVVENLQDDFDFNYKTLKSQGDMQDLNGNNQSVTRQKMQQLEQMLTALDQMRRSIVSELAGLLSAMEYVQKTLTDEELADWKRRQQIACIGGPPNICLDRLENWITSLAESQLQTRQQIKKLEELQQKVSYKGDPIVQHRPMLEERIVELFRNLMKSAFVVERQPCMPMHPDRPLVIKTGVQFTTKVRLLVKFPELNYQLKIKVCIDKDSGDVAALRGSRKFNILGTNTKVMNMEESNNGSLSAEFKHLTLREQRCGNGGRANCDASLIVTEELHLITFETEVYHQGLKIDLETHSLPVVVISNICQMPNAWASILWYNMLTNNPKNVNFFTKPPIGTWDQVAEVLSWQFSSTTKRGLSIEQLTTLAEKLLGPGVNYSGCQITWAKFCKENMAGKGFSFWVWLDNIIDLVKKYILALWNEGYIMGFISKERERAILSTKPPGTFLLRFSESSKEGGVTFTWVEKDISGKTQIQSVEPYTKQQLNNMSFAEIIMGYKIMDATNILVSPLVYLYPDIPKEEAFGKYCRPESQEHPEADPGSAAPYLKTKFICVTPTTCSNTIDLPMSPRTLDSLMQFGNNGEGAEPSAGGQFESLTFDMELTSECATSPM
# Chain of Nuclear factor erythroid 2-related factor 2 (Homo sapiens) (Q16236 whole entry, looked up): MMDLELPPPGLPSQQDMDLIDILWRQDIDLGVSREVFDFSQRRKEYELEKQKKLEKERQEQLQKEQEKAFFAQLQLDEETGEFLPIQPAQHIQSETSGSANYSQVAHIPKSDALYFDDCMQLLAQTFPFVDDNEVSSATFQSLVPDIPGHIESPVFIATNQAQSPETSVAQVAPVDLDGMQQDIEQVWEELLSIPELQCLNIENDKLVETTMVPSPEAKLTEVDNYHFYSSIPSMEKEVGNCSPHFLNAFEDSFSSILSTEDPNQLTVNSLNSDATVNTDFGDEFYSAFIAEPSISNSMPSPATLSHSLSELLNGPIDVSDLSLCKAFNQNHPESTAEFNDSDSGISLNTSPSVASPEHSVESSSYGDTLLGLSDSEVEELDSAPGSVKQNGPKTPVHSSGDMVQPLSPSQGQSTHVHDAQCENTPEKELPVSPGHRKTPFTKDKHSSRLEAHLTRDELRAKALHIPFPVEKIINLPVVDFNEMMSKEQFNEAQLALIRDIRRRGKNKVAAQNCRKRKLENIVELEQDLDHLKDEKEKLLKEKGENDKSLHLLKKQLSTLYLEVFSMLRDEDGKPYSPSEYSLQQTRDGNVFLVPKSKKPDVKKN
smiles,measurement,setting,value
Cc1cc(Cl)ccc1OCC(=O)O,outcome,[1],inactive
same,outcome,[2],inactive
same,outcome,[3],inactive
same,AC50,[4],35.5 µM (active)
same,outcome,[5],inactive
same,outcome,[6],inactive
same,outcome,[7],inactive
same,outcome,[8],inactive
same,outcome,[9],inactive
same,AC50,[10],85.8 µM (active)
same,outcome,[11],inactive
same,outcome,[12],inactive
same,outcome,[13],inactive
same,outcome,[14],inactive
same,outcome,[15],inactive
same,outcome,[16],inactive
same,outcome,[17],inactive
same,outcome,[18],inactive
same,outcome,[19],inactive
Cc1c(F)c(F)c(COC(=O)C2C(/C=C(\Cl)C(F)(F)F)C2(C)C)c(F)c1F (centres undefined),outcome,[1],inactive
same,outcome,[2],inactive
same,AC50,[3],12.3 µM (active)
same,outcome,[4],inactive
same,outcome,[5],inactive
same,outcome,[6],inactive
same,outcome,[7],inactive
same,outcome,[8],inactive
same,outcome,[9],inactive
same,outcome,[10],inactive
same,outcome,[11],inactive
same,outcome,[12],inactive
same,outcome,[13],inactive
same,outcome,[14],inactive
same,outcome,[15],inactive
same,outcome,[16],inactive
same,outcome,[17],inactive
same,outcome,[18],inactive
CS/C(C)=N/OC(=O)N(C)SN(C)C(=O)O/N=C(\C)SC,outcome,[1],inactive
same,outcome,[2],inactive
same,outcome,[3],inactive
same,outcome,[4],inactive
same,outcome,[5],inactive
same,outcome,[6],inactive
same,outcome,[7],inactive
same,outcome,[8],inactive
same,outcome,[9],inactive
same,outcome,[10],inactive
same,outcome,[11],inactive
same,outcome,[12],inactive
same,outcome,[13],inactive
same,outcome,[14],inactive
same,outcome,[15],inactive
same,AC50,[16],29.1 µM (active)
same,outcome,[17],inactive
same,outcome,[18],inactive
CON(C)C(=O)Nc1ccc(Cl)c(Cl)c1,outcome,[1],inactive
same,outcome,[2],inactive
same,AC50,[3],50 µM (active)
same,outcome,[4],inactive
same,outcome,[5],inactive
same,AC50,[6],86.9 µM (active)
same,outcome,[7],inactive
same,outcome,[8],inactive
same,outcome,[9],inactive
same,outcome,[10],inactive
same,outcome,[11],inactive
same,outcome,[12],inactive
same,outcome,[13],inactive
same,outcome,[14],inactive
same,AC50,[15],11.4 µM (active)
same,AC50,[16],32.5 µM (active)
same,outcome,[17],inactive
same,outcome,[18],inactive
COc1cnc(OC)n2nc(NS(=O)(=O)c3c(OCC(F)F)cccc3C(F)(F)F)nc12,outcome,[1],inactive
same,outcome,[2],inactive
same,outcome,[3],inactive
same,outcome,[4],inactive
same,outcome,[5],inactive
same,outcome,[6],inactive
same,outcome,[7],inactive
same,outcome,[8],inactive
same,outcome,[9],inactive
same,outcome,[10],inactive
same,outcome,[11],inactive
same,outcome,[12],inactive
same,outcome,[13],inactive
same,outcome,[14],inactive
same,AC50,[15],50 µM (active)
same,AC50,[16],19 µM (active)
same,outcome,[17],inactive
same,outcome,[18],inactive
CCCCC(CC)COC(=O)c1ccccc1C(=O)OCC(CC)CCCC (centres undefined),outcome,[1],inactive
same,outcome,[2],inactive
same,outcome,[3],inactive
same,outcome,[4],inactive
same,outcome,[5],inactive
same,outcome,[6],inactive
same,outcome,[7],inactive
same,outcome,[8],inactive
same,outcome,[9],inactive
same,outcome,[10],inactive
same,outcome,[11],inactive
same,outcome,[12],inactive
same,outcome,[13],inactive
same,outcome,[14],inactive
same,outcome,[15],inactive
same,AC50,[16],9.29 µM (active)
same,outcome,[17],inactive
same,outcome,[18],inactive
